Assay results as given in PubChem BioAssay (EPA / NIEHS).
Records with an inconclusive call do not appear. Activity calls are given as the source filed them. The calls were made as follows: active = hit-call score of the fitted dose curve at least 0.9, where 1 is the maximum; inconclusive = response in the unintended direction; inactive = score below 0.9.

System: not listed separately
Assay: TOX21_p53_BLA_p5_viability: Viability Assessment in the Tox21 HCT-116 p53 Agonism Beta-lactamase Assay, Phase 5 (AID 2283600)
How it was run: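 4000 cells/well; 5 h pre-incubation; DMSO compounds pin-transferred, 217-fold dilution; 16 h, 37C/5% CO2; CCF4-AM 2 h RT; CellTiter-Glo 30 min RT; luminescence.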

| Structure (SMILES) | outcome |
| --- | --- |
| O=C1C=CCCC1 | inactive |
| CCOC(=O)NCCC[Si](OCC)(OCC)OCC | inactive |
| CC(=O)N=c1sc(S(N)(=O)=O)nn1C | inactive |
| O=c1[nH]cnc2ccccc12 | inactive |
| CC(C)(C)C(=O)Oc1ccc(S(=O)(=O)Nc2ccccc2C(=O)NCC(=O)O)cc1 | inactive |
| O=[N+]([O-])c1ccc2[nH]ncc2c1 | inactive |
| Cc1cccc(Nc2ccncc2S(=O)(=O)NC(=O)NC(C)C)c1 | inactive |
| CCOC(=O)OCC/C(SC(=O)OCC)=C(\C)N(C=O)Cc1cnc(C)nc1N | inactive |
| O=C(CN1CCN(Cc2ccc3c(c2)OCO3)CC1)N1c2ccccc2Sc2ccccc21 | inactive |
| CC(=O)Nc1cccc(C)c1 | inactive |
| CNCCCN1c2ccccc2CCc2ccccc21 | inactive |
| C[C@]12CCC(=O)C=C1CC[C@@H]1[C@@H]2[C@@H](O)C[C@@]2(C)[C@H]1CC[C@]2(O)C(=O)COC(=O)CCC(=O)O | inactive |
| O=C1c2c(O)cccc2C([C@@H]2O[C@H](CO)[C@@H](O)[C@H](O)[C@H]2O)c2cc(CO)cc(O)c21 (stereo partly specified) | inactive |
| CCCNCC(O)COc1ccccc1C(=O)CCc1ccccc1 (stereo unspecified) | inactive |
| Cc1ccc(C(C)NC(=O)[C@@H](NC(=O)OC(C)C)C(C)C)cc1 (stereo partly specified) | inactive |
| O=C(O)c1ccc(CO)o1 | inactive |
| COc1ccccc1OCCNCC(O)COc1cccc2[nH]c3ccccc3c12 (stereo unspecified) | inactive |
| CCC(C)(C)C(=O)O | inactive |
| O=C(CCC1CCN(Cc2ccccc2)CC1)c1ccc2c(c1)NCCCC2 | inactive |
| Nc1ccc2c3c(cccc13)-c1ccccc1-2 | inactive |
| Nc1nc2c(ncn2CCC(CO)CO)c(=O)[nH]1 | inactive |
| O=C(O)c1cc2ccccc2c(Cc2c(O)c(C(=O)O)cc3ccccc23)c1O | inactive |

Molecular target: Cellular tumor antigen p53 (Homo sapiens) (UniProt P04637)
Sequence (P04637 whole entry, looked up): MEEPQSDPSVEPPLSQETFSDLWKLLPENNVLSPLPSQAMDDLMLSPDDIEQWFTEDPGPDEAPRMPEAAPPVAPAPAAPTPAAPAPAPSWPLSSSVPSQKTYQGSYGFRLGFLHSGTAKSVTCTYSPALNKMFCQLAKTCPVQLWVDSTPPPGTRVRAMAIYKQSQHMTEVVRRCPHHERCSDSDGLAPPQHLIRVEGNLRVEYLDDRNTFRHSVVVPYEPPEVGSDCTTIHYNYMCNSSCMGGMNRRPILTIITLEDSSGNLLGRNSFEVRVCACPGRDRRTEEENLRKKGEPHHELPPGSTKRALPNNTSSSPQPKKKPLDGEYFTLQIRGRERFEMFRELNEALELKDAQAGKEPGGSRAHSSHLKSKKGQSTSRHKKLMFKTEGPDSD
Assay: TOX21_p53_BLA_p4_ratio: Tox21 HCT-116 p53 Agonism Beta-lactamase Assay, Ratio, Phase 4 (AID 2283601)
How it was run: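 HCT116 cells carrying an inducible beta-lactamase reporter were plated at 4000 cells/well, rested 5 h, then exposed to compounds in DMSO (217-fold dilution) for 16 h at 37C. CCF4-AM substrate was loaded 2 h at room temperature; 460/530 nm emission ratio scored gain-of-signal versus DMSO.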

| Structure (SMILES) | outcome | AC50 |
| --- | --- | --- |
| NC(=O)c1ccncc1 | inactive |  |
| CC(=O)N=c1sc(S(N)(=O)=O)nn1C | inactive |  |
| O=C1NC2CCCCN2C12CCN(CCCN1c3ccccc3CCc3ccc(Cl)cc31)CC2 (stereo unspecified) | inactive |  |
| O=c1[nH]cnc2ccccc12 | inactive |  |
| CC(C)(C)C(=O)Oc1ccc(S(=O)(=O)Nc2ccccc2C(=O)NCC(=O)O)cc1 | inactive |  |
| O=[N+]([O-])c1ccc2[nH]ncc2c1 | inactive |  |
| CC(=O)CC(c1ccc([N+](=O)[O-])cc1)c1c(O)c2ccccc2oc1=O (stereo unspecified) | inactive |  |
| OC1OC[C@@H](O)[C@H](O)[C@@H]1O (stereo partly specified) | inactive |  |
| Cc1onc(-c2ccccc2)c1C(=O)N[C@@H]1C(=O)N2[C@@H]1SC(C)(C)[C@@H]2C(=O)O | inactive |  |
| CC(C)=CCC/C(C)=C/CC/C(C)=C/CCC(=O)OC/C=C(\C)CCC=C(C)C | inactive |  |
| Cn1ccc2cc3c(cc21)CCN3C(=O)Nc1cccnc1 | inactive |  |
| O=C1c2ccccc2CN2C(=O)c3ccccc3CN12 | inactive |  |
| Cc1cccc(Nc2ccncc2S(=O)(=O)NC(=O)NC(C)C)c1 | inactive |  |
| c1ccc(COCc2ccccc2)cc1 | inactive |  |
| O=C(CN1CCN(Cc2ccc3c(c2)OCO3)CC1)N1c2ccccc2Sc2ccccc21 | inactive |  |
| CC(=O)Nc1cccc(C)c1 | inactive |  |
| CNCCCN1c2ccccc2CCc2ccccc21 | inactive |  |
| CN1C(CCl)Nc2cc(Cl)c(S(N)(=O)=O)cc2S1(=O)=O (stereo unspecified) | inactive |  |
| C[C@]12CCC(=O)C=C1CC[C@@H]1[C@@H]2[C@@H](O)C[C@@]2(C)[C@H]1CC[C@]2(O)C(=O)COC(=O)CCC(=O)O | inactive |  |
| CC(=O)N(CC(C)C(=O)O)c1c(I)cc(I)c(N)c1I (stereo unspecified) | inactive |  |
| O=C1c2c(O)cccc2C([C@@H]2O[C@H](CO)[C@@H](O)[C@H](O)[C@H]2O)c2cc(CO)cc(O)c21 (stereo partly specified) | inactive |  |
| Cc1ccc(C(C)NC(=O)[C@@H](NC(=O)OC(C)C)C(C)C)cc1 (stereo partly specified) | inactive |  |
| O=C(O)c1ccc(CO)o1 | inactive |  |
| COc1ccccc1OCCNCC(O)COc1cccc2[nH]c3ccccc3c12 (stereo unspecified) |  | 41.9 µM (active) |
| CCC(C)(C)C(=O)O | inactive |  |
| O=C(CCC1CCN(Cc2ccccc2)CC1)c1ccc2c(c1)NCCCC2 | inactive |  |
| NC(=S)Nc1cccc2ccccc12 | inactive |  |
| O=C(CCCCCCCCC#CI)Oc1ccccc1 | inactive |  |
| O=C(O)c1cc2ccccc2c(Cc2c(O)c(C(=O)O)cc3ccccc23)c1O | inactive |  |
